Screening results from PubChem.
IDE cell activ = IDE (human) activation, cell-based; HEK cells, FAbeta-B cleavage, fluorescence polarization; 0% vehicle, 100% cell-free pure enzyme wells; 340,000 compounds, 0.073% hits; P14735; activation, % at 5.96 µM; AID 493087;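 active = activation above the mean of all tested compounds plus 3 SD, set per screening campaign, cut at about 17% in these data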
Target sequence (P14735 whole entry, looked up): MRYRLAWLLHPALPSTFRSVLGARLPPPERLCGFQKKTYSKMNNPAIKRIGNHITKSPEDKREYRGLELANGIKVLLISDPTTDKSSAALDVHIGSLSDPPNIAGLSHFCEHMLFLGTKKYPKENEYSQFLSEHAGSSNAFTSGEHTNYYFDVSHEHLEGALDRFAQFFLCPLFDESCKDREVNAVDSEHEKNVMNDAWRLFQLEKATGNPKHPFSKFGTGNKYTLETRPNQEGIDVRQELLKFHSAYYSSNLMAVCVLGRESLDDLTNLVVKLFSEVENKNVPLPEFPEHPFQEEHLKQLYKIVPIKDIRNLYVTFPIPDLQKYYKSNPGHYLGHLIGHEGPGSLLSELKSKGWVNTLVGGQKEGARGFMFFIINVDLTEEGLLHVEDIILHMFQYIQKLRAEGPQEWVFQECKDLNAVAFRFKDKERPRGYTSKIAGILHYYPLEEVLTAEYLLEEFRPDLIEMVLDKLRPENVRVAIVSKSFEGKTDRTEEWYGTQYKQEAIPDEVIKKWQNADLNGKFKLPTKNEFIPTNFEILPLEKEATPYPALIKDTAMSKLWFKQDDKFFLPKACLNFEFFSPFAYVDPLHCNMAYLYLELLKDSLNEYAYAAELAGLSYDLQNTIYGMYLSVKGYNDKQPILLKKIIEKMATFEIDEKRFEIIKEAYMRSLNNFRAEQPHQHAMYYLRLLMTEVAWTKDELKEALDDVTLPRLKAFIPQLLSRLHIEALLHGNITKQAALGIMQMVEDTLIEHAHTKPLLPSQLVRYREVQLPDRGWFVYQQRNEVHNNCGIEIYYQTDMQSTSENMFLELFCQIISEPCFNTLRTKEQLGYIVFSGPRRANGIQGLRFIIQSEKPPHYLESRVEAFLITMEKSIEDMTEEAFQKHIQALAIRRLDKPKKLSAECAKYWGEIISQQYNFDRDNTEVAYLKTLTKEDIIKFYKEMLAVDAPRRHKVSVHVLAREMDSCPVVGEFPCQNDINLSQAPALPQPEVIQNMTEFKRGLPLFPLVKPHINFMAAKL
CRFBP-R2 agonist = agonists of human CRF-binding protein/CRF-R2 receptor complex; 350,000 compounds, 0.46% hits; HEK293 CRF-R2/CRF-BP, calcium dye fluorescence (FLIPR); percent of saturating CRF peptide response; AID 588473; activation, % at 13.2 µM;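 active = activation of at least 50%, plus an integration ratio under a set limit after plate pattern correction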
TPT1 inhibitor = blocks Candida albicans tRNA 2'-phosphotransferase. inhibition, % at 5 µM. AID 1962. recombinant caTPT1, FP RNA substrate dephosphorylation. 300,000 compounds, 0.81% hits;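 active = inhibition above the mean of all tested compounds plus 3 SD, set per screening campaign, cut at about 24% in these data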
Myeloid diff 2 = promotes myeloid progenitor differentiation. ER-HoxA9 myeloid progenitors, lysozyme-GFP differentiation, flow cytometry. calls only at 10 µM. 360,000 compounds, 1% hits. AID 624256;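 active = normalized GFP-positive differentiation at or above the plate's own cutoff, the solvent-only control mean plus 3 SD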;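 note: cells exposed to compound for four days before flow analysis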
IDE inh = inhibits human insulin-degrading enzyme in HEK cells; P14735; FAbetaB cleavage, fluorescence polarization; inhibition, % at 5.59 µM; 320,000 compounds, 0.41% hits;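 active = percent inhibition above the average of all tested compounds plus 3 SD, set per screening campaign, cut at about 16% in these data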;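 note: IDE supplied by intact live HEK cells; FP after avidin binding of uncleaved biotin substrate so inhibition keeps polarization high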
CRFR2-BP antag = blocks CRF-induced signaling of the CRF-BP/CRF-R2 complex | HEK293 CRF-R2/CRF-BP, CRF-induced calcium fluorescence | inhibition, % at 11.8 µM | 350,000 compounds, 0.59% hits | AID 588475;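 active = inhibition of the ligand-induced calcium signal above about 50% at the single tested concentration, limit read from the data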
Myeloid diff = compounds promoting myeloid differentiation; calls only; ER-HoxA9 myeloid progenitors, GFP/Mac1 double-positive flow; 2,300 compounds, 2% hits; shares compounds with Myeloid diff 2;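 active = share of green or green-and-red cells above 9 and 9% in run 1 or 4 and 3% in run 2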
GFP autofluor = counter-screen for myeloid differentiation promoters: compound fluorescence. shares compounds with Myeloid diff 2. ER-HoxA9 myeloid progenitors, no estrogen, GFP autofluorescence flow cytometry; vehicle wells 0%, positive control 100%. fluorescence response, % (no concentration beside the values). 2,300 compounds, 7.4% hits. AID 651707;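 active = over 5% cells positive for green fluorescent reporter, or over 2% positive for both it and APC stain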
A number is an active result; - = inactive; ? = inconclusive; . = not tested or not shown; + = active, no number. Hits are enriched below; roughly 2.6% of the tested compounds scored in any of these assays.

SMILES	IDE cell activ	CRFBP-R2 agonist	TPT1 inhibitor	Myeloid diff 2	IDE inh	CRFR2-BP antag	Myeloid diff	GFP autofluor
CCCOc1ccc(N2C(=O)CC(S/C(N)=N/N=C(\C)c3cccs3)C2=O)cc1 (stereo not given)	-	-	-	-	-	-	-	-
COc1ccc(CC(=O)NN2C(=O)c3ccccc3C2=O)cc1	-	-	-	+	-	-	-	-
COc1ccc(COc2ccsc2C(=O)Nc2ccc(Cl)cc2)cc1	-	-	-	-	-	-	-	-
O=C(OCc1c(F)cccc1Cl)c1cc([N+](=O)[O-])ccc1N1CCOCC1	-	-	-	-	-	-	.	.
CC1=CC(=O)Nc2ncccc2O1	.	-	.	-	.	-	.	.
CCN(CC)c1ccc(C=NNc2ccc([N+](=O)[O-])cn2)cc1	-	-	.	+	.	-	-	12.9
C#CC[N+]1(CC#Cc2ccccc2)CCCC1	-	-	-	+	-	-	-	-
CC(C)(C)OC(=O)N1CCC(c2cc(=O)n3[nH]cc(C(=O)Nc4ccc(F)c(Cl)c4)c3n2)CC1	-	-	-	-	-	-	.	.
Cc1cc(C(=O)Nc2nccs2)c2cc(F)ccc2n1	-	-	-	-	-	-	-	-
CC(=O)N(C)/C=C1\Sc2ccccc2C1=O	-	-	-	-	-	-	.	.
COc1ccc(N2CCN(C(=O)c3ccc4c(c3)NC(=O)C(CSCc3ccccc3F)N4)CC2)cc1 (stereo not given)	.	-	.	-	.	-	.	.
COc1ccccc1C(=O)Nc1ccc2c(c1)nc(CN1CCCCC1)n2C	-	-	-	-	-	-	.	.
O=[N+]([O-])c1ccc(N2CCOCC2)cc1N1CCCCC1	-	-	-	-	-	-	.	.
CCCCN(CC)C(=O)Cn1ncc2c3ccccc3n(CCC)c2c1=O	-	-	.	-	.	-	.	.
O=C(CSc1nc2ccccc2n1CC(=O)N1CCCC1)N1CCN(C(=O)c2ccco2)CC1	-	-	-	-	-	-	-	-
COc1cc2c(cc1OC)CN(CC(=O)NC(=O)NCc1ccccc1)CC2	-	-	-	+	-	-	-	-
Cc1ccc(S(=O)(=O)N2CCC(=O)N([C@H](COCc3ccc(Cl)c(Cl)c3)Cc3ccccc3)CC2)cc1	.	.	.	-	.	.	.	.
C#CC[N+](CC)(CC)CC#Cc1ccccc1	.	-	-	+	-	-	+	-
C=CCN(c1ccccc1OC)S(=O)(=O)c1ccc(Cl)c(C(=O)NCc2ccco2)c1	.	-	.	+	.	-	-	-
COc1cc(C#Cc2c(-c3cncn3C)n(C)c3ccc(-c4ccc5[nH]ccc5c4)cc23)cc(OC)c1	-	-	.	-	-	-	-	98
c1ccc(C2=Nc3ccccc3OC2)cc1	-	-	-	-	-	-	-	-
COC(=O)[C@@]12C[C@@H](CC(=O)NCCc3ccccc3OC)C(=O)N(Cc3cccc4ccccc34)C1=CCC(C)(C)C2	.	.	.	-	.	.	.	.
O=C1c2cc(O)cc(O)c2C(=O)c2c1cc(O)c([C@@H](CO)CCO)c2O	-	-	-	-	-	-	.	.
COc1ccccc1CN1C(=O)C2CC=CCC2C1=O (stereo not given)	-	-	-	-	-	-	-	-
COc1cccc(C2C([N+](=O)[O-])=C(N)Oc3cc(C)oc(=O)c32)c1 (stereo not given)	-	-	-	-	-	-	.	.
SMILES	IDE cell activ	CRFBP-R2 agonist	TPT1 inhibitor	Myeloid diff 2	IDE inh	CRFR2-BP antag	Myeloid diff	GFP autofluor
COc1ccc(CNC(=O)C[C@H]2C[C@H](C(=O)N(C(C)C)C(C)C)[C@@]3(C)c4[nH]c5ccc(Cl)cc5c4CCN3C2=O)cc1OC	-	-	.	-	.	-	.	.
O=C(NCc1ccccc1)C(c1ccc(C(F)(F)F)cc1)N1CCN(CCN2CCOCC2)CC1 (stereo not given)	.	.	.	-	.	.	-	-
O=C(COc1ccc(F)c(Cl)c1)Nc1ccc(N2CCOCC2)cc1	-	-	.	?	-	-	.	.
CCC(Cc1ccccc1)NC(=O)CCc1ccccc1 (stereo not given)	-	-	-	-	-	-	.	.
CCN(C[C@H]1N[C@@](C)(C(=O)OC)[C@H]2C(=O)N(Cc3ccccc3)C(=O)[C@@H]12)C(=O)c1ccc(C)cc1	-	-	.	-	-	-	.	.
C/C(=N\NC(=O)Cn1ccc(C(F)(F)F)n1)c1ccco1	-	-	-	-	-	-	.	.
COc1ccc(OC)c(C2=Nn3c(nnc3C3CCCCC3)SC2)c1	-	-	-	-	-	-	.	.
